# Bioassay records as filed in PubChem.
# In the library only some 8.7% were active in any assay of this set; here they are far more common.
# AMA1-RON2 inh: qHTS for Inhibitors of AMA1-RON; Towards Development of Antimalarial Drug Lead: Primary Screen | AlphaScreen AMA1-biotinylated RON2 peptide binding | Plasmodium falciparum AMA1 (3D7) - RON2 peptide interaction | Potency, µM (highest dose often 58.2 µM), without a hit: at the top dose activity change, negative = inhibition, usual class: inhibitors | 360,000 compounds, 0.2% hits;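 note: 0% = vehicle wells and -100% = peptide control; nearly all actives have a fitted effect of over 45% in size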
#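 AMA1 (3D7) with his tag at 25 nM final met compounds first, then biotinylated RON2 peptide at 25 nM; detection used donor plus acceptor beads, 10 µg/mL apiece, read by AlphaScreen after 30 min at room temperature.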
# Vaccinia mCherry: qHTS for Stage-Specific Inhibitors of Vaccinia Orthopoxvirus: mCherry Reporter Primary qHTS. Vaccinia virus mCherry reporter infection, fluorescence. Potency, µM (series often up to 36.5 µM), inactives show top-dose activity change, negative = inhibition, actives largely listed as inhibitors. 310,000 compounds, 0.63% hits. AID 720579, 2013; calls by dose curve; tested in A549 cells; note: nearly all actives have a fitted effect of over 35% in size
# Pf growth 48h: Primary qHTS for delayed death inhibitors of the malarial parasite plastid, 48 hour incubation; 310,000 compounds, 5.9% hits; AID 504832, 2011; Potency, µM (top dose mostly 28.7 µM), for the others: at the top dose activity change, negative = inhibition, actives largely listed as inhibitors; P. falciparum luciferase growth in erythrocytes, 48 h
#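 Cell-based growth assay: transgenic P. falciparum expressing firefly luciferase, cultured in red cells within RPMI 1640 containing 0.5% w/v Albumax, 24 mM bicarbonate and gentamycin. A drop in luciferase activity indicates inhibition.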
# Vaccinia Venus: qHTS for Stage-Specific Inhibitors of Vaccinia Orthopoxvirus: Venus Reporter Primary qHTS; Vaccinia virus Venus reporter expression, fluorescence; Potency, µM (top dose mostly 36.5 µM), for the others: top-dose activity change, negative = inhibition, actives largely listed as inhibitors; 330,000 compounds, 0.46% hits; AID 720580, 2013; calls by dose curve; tested in A549 cells; note: nearly all actives have a fitted effect of over 30% in size
# Pf growth 96h: Primary qHTS for delayed death inhibitors of the malarial parasite plastid, 96 hour incubation. P. falciparum luciferase reporter growth, 96 h. Potency, µM (doses to about 28.7 µM), inactives show at the top dose activity change, negative = inhibition, hits mostly inhibitors. 320,000 compounds, 6.9% hits. AID 504834, 2011
#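 Cell-based qHTS: luciferase-tagged P. falciparum in erythrocytes (2% hematocrit, 0.05% parasitemia final) incubated with compounds for 96 hours, 37 C, 5% CO2; luciferase detection reagent then added and luminescence measured.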
# Numbers without * were called inactive; i = inactive; ? = inconclusive; / = no result shown; [ ] = remark or other dose. Unless noted, calls come from the whole dose curve; as a rule, active = well fitted curve in the direction sought with a large enough effect; inconclusive = small, poorly fitted or top-dose-only effect, or another doubt; inactive = no such curve, though single readings can be large; an effect the other way counts as inactive or inconclusive. Unless noted, % is set by controls: 0 for no effect and ±100 for the full control effect; potency is the fitted concentration of half-maximal effect.
SMILES,AMA1-RON2 inh,Vaccinia mCherry,Pf growth 48h,Vaccinia Venus,Pf growth 96h
COc1ccc(NC(=O)C(c2ccccc2)N(C)C(=O)c2ccc(=O)[nH]c2)cc1 (stereo not given),8%,-20%,-1%,-6%,1µM*
COc1ccc(NC(=O)CSC2=Nc3ccccc3C3=NC(CC(=O)NCc4ccco4)C(=O)N23)cc1 (stereo not given),/,-13%,/,-15%,/
Cc1ccc(CCNC(=O)C2CCC(CNc3c(N4CCCC4)c(=O)c3=O)CC2)cc1 (stereo not given),24%,-15%,/,-4%,?
Cc1cccc(NC(c2nnc(-c3ccccc3)o2)c2ccc(F)cc2Cl)c1C (stereo not given),/,-6%,/,-2%,/
CCSc1nnc2ccc(-c3ccc(OC)c(OC)c3)nn12,1%,i,-22%,-18%,35%
C=C(C)[C@@H]1CC=C(CN2CCC(N3CCC(C(=O)N4CCCC4)CC3)CC2)CC1,-9%,-18%,7.4µM*,-16%,2%
Cc1onc(-c2ccccc2Cl)c1C(=O)O/N=C(\N)c1cccc([N+](=O)[O-])c1,-10%,?,/,-25%,/
CCOC(=O)CSc1nc(N2CCOCC2)c2c(c1C#N)CC(C)(C)OC2,-2%,/,-11%[0.00184 µM],/,?
O=C(COc1ccccc1Cl)N(Cc1cccc(F)c1)C1CCS(=O)(=O)C1 (stereo not given),/,-4%,/,-10%,/
CCOC(=O)C1=C(CN2CCN(C(=O)c3ccco3)CC2)NC(=O)NC1c1ccc(F)cc1 (stereo not given),-4%,-7%,10µM*,-7%,33%
CC[C@H](C)[C@H]1O[C@]2(CC[C@@H]1C)C[C@@H]1C[C@@H](C/C=C(\C)[C@H](O[C@@H]3C[C@H](OC)[C@H](O[C@@H]4C[C@H](OC)[C@@H](O)[C@H](C)O4)[C@H](C)O3)[C@@H](C)/C=C/C=C3\CO[C@@H]4[C@H](O)C(C)=C[C@@H](C(=O)O1)[C@]34O)O2,/,/,1.2µM*,/,4.8µM*
CCCN1C(=O)C2(c3ccccc31)c1c(oc3cc(C)c(C)cc3c1=O)C(=O)N2CCCOC (stereo not given),/,-7%,/,-9%,/
C=CCOC(=O)c1[nH]c2c(c1C)C(=O)CC(c1cc(OC)c(OC)c(OC)c1)C2 (stereo not given),-6%,?,9.3µM*,-22%,12µM*
O=C(Cn1nnc(-c2cccs2)n1)N1CCOCC1,-12%,-8%,10%,-13%,9.3µM*
COc1ccc2c(c1)c(CC(=O)Nc1cc(C)ccc1C)c(C)n2C(=O)c1ccc(Cl)cc1,-16%,i,?,-5%,12µM*
COc1cc(-c2nc3n(c(=O)c2C#N)CCS3)cc(OC)c1OC,7%,i,?,-2%,0.66µM*
COc1ccc(CN(C(=O)CN2C(=O)COc3ccccc32)C2CCCC2)c(OC)c1,-7%,i,?,-2%,/
COc1ccc2c(C)cc(SCC(=O)N3CCOCC3)nc2c1,10%,-12%,3%,11%,0.19µM*
O=C(NCCCN1CCN(c2cccc(Cl)c2)CC1)c1ccc2nc(Cc3ccccc3)oc2c1,/,-27%,/,-28%,/
COc1ccc(C2C(C(=O)N3CCC4(CC3)OCCO4)CC(=O)N2c2ccc(OC)cc2)cc1 (stereo not given),10%,-11%,12µM*,-12%,/
CSc1nnc(CCNC(=O)c2ccc(-c3cccc(F)c3)cc2)n1-c1ccc(F)cc1,/,-16%,/,-4%,/
C/C=C/c1ccc(OCCCNC(C)CC)c(OC)c1 (stereo not given),20µM*,/,/,/,6%
CCC(C)c1ccc(NC(=O)c2[nH]c(C)c(C(C)=O)c2C)cc1 (stereo not given),-17%,-9%,4.7µM*,-4%,3.3µM*
COC(=O)c1ccc(C2NC(c3ccc4c(c3)OCO4)=CC(c3ccccc3O)N2)cc1 (stereo not given),/,-26%,/,-18%,/
Clc1ccc(NCc2nc3ccccc3n2CCOc2ccccc2)cc1,/,-29%,/,?,/
SMILES,AMA1-RON2 inh,Vaccinia mCherry,Pf growth 48h,Vaccinia Venus,Pf growth 96h
Cn1nnnc1SCC(=O)NCc1ccccc1,2%,/,41%,-10%,9%
CN(Cc1ccccc1)c1ccc(-c2nc(-c3ccccn3)no2)cc1[N+](=O)[O-],/,i,/,-7%,/
Cc1ccc(O)c(NC(=O)c2noc3c2CCc2ccccc2-3)c1,5%,?,?,-3%,9.3µM*
C#CCOCCOCCOCCNc1nc(N2CCN(C(=O)CCCCCCCCCCNC(=O)[C@@H](CCC(=O)O)n3cc(CCCCCN)nn3)CC2)nc(N2CCN(C(=O)CCCCCCCCCCNC(=O)[C@H](CCCCN)n3cc(C[C@@H](C)CC)nn3)CC2)n1,?,i,5.9µM*,?,?
Cc1ccccc1C(=O)NC1CCS(=O)(=O)C1 (stereo not given),7%,i,2%,-5%,/
CCOc1ccc(/C=C2/Sc3ccc(C(=O)N4CCN(C(=O)c5ccco5)CC4)cc3N(C)C2=O)cc1OC,/,/,-16%,/,?
C=C1CC2(CC(c3ccccc3)OC(c3ccccc3)C2)OC1=O (stereo not given),2%,11µM*,/,?,/
COc1ccc(OC)c(/C=C/C(=O)Nc2ccc(C(=O)OCCC(C)C)cc2)c1,/,-5%,/,2%,/
CC(C)C(C(=O)NC1=NCCS1)c1ccc(Cl)cc1 (stereo not given),-11%,1%,3.7µM*,4%,?
COc1cccc(CNCCSc2nnnn2C)c1OCc1ccccc1,/,-21%,/,-15%,/
CCCc1ccc(C(C)NC(=S)NC2CCCCC2)cc1 (stereo not given),3%,/,13µM*,/,33%
Fc1ccc(-c2cc(-c3nc(-c4cccc(Cl)c4)no3)[nH]n2)cc1,/,-2%,/,-10%,/
Oc1ccccc1/C=N/Nc1ccccc1,-15%,?,42%,-23%,25%
O=C(Cc1ccccc1F)Nc1cc(S(=O)(=O)N2CCOCC2)ccc1N1CCOCC1,-8%,/,?,/,?
CCCc1ccc(OCc2ccc(C(=O)N3CCCC3)o2)cc1,-15%,38%,10µM*,-14%,23%
CCC(C)Nc1nc2c(c(=O)n(C)c(=O)n2C)n1Cc1ccc(Cl)cc1 (stereo not given),9%,-22%,?,-6%,6.6µM*
C/C(=N\NC1=NCCN1)c1ccc(Cl)cc1,0%,-11%[7.34 µM],?,-8%[7.34 µM],2.3µM*
COc1cccc(CN2CCC(CO)(CC3CCCCO3)CC2)c1 (stereo not given),-8%,-21%,-20%,-20%,9.3µM*
COc1ccc(CNC(=S)Nc2cccc(OC)c2)cc1,-2%,-22%,0%,-3%,?
CC(=O)Nc1ccccc1OCCOc1ccc(Br)cc1,0%,13µM*,42%,-23%,-13%
CC(=O)N1CCOc2ccc(S(=O)(=O)N3CCC(C)CC3)cc21,3%,/,19%,/,54%
CCCCCOc1ccc(/C=C/C(=O)Nc2sc(C(C)=O)c(C)c2C(=O)OCC)cc1OC,/,-16%,/,-9%,/
CCOc1ccc(-c2nnc3sc(COc4ccccc4)nn23)cc1,1%,/,-9%,/,12µM*
O=C1N=c2ccccc2=C1c1sc(=S)n(-c2ccc(O)cc2)c1O,2%,-35%,-1%,-14%,?
COc1ccccc1C1CN(CCNC(=O)c2sccc2Cl)Cc2ccccc2O1 (stereo not given),/,-13%,/,4%,/
Cc1cc(C)n(-c2nnc(NCc3ccc(Cl)cc3)nn2)n1,-20%,?,?,-25%,2.1µM*
